Bioassay records from PubChem.
APE1 inh-1: APE1 (human) endonuclease inhibition; recombinant APE1, TAMRA/BHQ-2 abasic DNA cleavage fluorescence; 350,000 compounds, 0.35% hits; Potency, µM (doses to about 65.8 µM), most hits filed as inhibitors; AID 2517; note: nearly all actives have a fitted effect of over 55% in size
Target sequence (P27695 whole entry, looked up): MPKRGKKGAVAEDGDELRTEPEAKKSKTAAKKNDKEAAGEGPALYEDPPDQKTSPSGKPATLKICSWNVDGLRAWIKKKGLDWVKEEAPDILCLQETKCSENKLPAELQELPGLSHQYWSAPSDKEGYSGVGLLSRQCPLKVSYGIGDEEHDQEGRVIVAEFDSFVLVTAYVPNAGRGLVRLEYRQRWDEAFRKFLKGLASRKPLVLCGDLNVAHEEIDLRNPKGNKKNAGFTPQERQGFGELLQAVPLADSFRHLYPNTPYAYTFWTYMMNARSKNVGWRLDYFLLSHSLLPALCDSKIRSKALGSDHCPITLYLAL
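Readout is kinetic fluorescence (ex 525, em 598 nm) from cleavage of 50 nM TAMRA/BHQ-2 THF abasic duplex by 0.75 nM APE1, compound added 15 min beforehand at RT.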
BLM helicase inh: blocks DNA unwinding by human BLM helicase; recombinant BLM DNA unwinding, fluorescence dequenching; 350,000 compounds, 0.2% hits; Potency, µM (series often up to 56.1 µM), hits mostly inhibitors; AID 2528; P54132; note: nearly all actives have a fitted effect of over 35% in size
TDP1 inh: inhibitors of human tyrosyl-DNA phosphodiesterase TDP1; Q9NUW8; recombinant TDP1, AlphaScreen DNA substrate cleavage; Potency, µM (highest dose often 130 µM), hits mostly inhibitors; 350,000 compounds, 0.28% hits; AID 485290; note: nearly all actives have a fitted effect of over 40% in size
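Compounds were preincubated with Tdp1 (1 nM final) for 15 min at room temperature before substrate (15 nM final) started a 5 min reaction; beads (10 ug/ml final) were then added for 10 min before AlphaScreen detection.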
L3MBTL1 block: inhibitors of human L3MBTL1; 230,000 compounds, 0.66% hits; AID 485360; Potency, µM (doses to about 57.1 µM), usual class: inhibitors; Q9Y468; AlphaScreen L3MBTL1–H3K9me1 peptide binding; note: nearly all actives have a fitted effect of over 60% in size
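AlphaScreen proximity signal between nickel-chelate acceptor and streptavidin donor beads (final 10 ug/mL) reports binding of 50 nM L3MBTL1 to 75 nM biotin-H3 K9me1 peptide; complex incubated with compounds 30 min at room temperature; cefsulodin titration as control.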
KDM4E inh: inhibitors of human JMJD2E histone demethylase. JMJD2E catalytic domain, FDH-coupled NADH fluorescence (FDH is formaldehyde dehydrogenase). Potency, µM (doses to about 57.1 µM), actives largely listed as inhibitors. 230,000 compounds, 1.6% hits. AID 2147; active = well fitted inhibition curve with a large enough effect, not every such curve was filed as active; inconclusive = small, poorly fitted or top-dose-only effect, or another doubt; inactive = no such curve, though single readings can be large or run the other way; note: nearly all actives have a fitted effect of over 50% in size
Target sequence (B2RXH2 1-337 limits assumed): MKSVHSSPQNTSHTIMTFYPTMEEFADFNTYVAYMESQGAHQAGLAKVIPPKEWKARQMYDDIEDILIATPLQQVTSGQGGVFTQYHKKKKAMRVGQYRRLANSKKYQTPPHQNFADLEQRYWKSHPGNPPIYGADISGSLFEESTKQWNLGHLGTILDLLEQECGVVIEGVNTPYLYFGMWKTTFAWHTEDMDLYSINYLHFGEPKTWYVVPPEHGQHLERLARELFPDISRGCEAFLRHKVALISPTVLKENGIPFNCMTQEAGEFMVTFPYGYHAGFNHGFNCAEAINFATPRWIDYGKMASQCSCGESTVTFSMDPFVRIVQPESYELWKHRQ
RECQ1 helicase: inhibitors of human RECQ1 DNA helicase; 240,000 compounds, 0.54% hits; P46063; Potency, µM (doses to about 57.3 µM), usual class: inhibitors; RECQ1 DNA unwinding, red fluorescence kinetic read; note: nearly all actives have a fitted effect of over 30% in size
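RECQ1T1 50 nM; forked duplex (20 bp + 30-nt ss tails) 200 nM, ATP 2 mM final; pH 8.0, 2 mM MgCl2, 2.5 ug/ml poly(dI-dC); 15 min compound preincubation; discontinuous kinetic read over 2 h at RT.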
APE1 dye cs: counter-screen for APE1 inhibitors: DNA dye displacement. shares compounds with APE1 inh-1. DNA fluorescent dye displacement counterscreen, fluorescence. Potency, µM (top dose mostly 28.5 µM), hits mostly inhibitors. 480 compounds, 7% hits;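 note: loss of thiazole orange fluorescence as the dye is displaced from duplex DNA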
EndoIV counter: blocks E. coli endonuclease IV DNA cleavage. E. coli Endo IV, fluorogenic AP-site DNA cleavage. Potency, µM (titrated, usually from 27.1 µM), usual class: inhibitors. 560 compounds, 4% hits. shares compounds with APE1 inh-1
APE1 inh-2: APE1 (human) endonuclease inhibition, confirmation | Potency, µM (highest dose often 57.1 µM), most hits filed as inhibitors | purified APE1, fluorogenic abasic-site DNA cleavage | shares compounds with APE1 inh-1 | 750 compounds, 44% hits | AID 2572; note: nearly all actives have a fitted effect of over 30% in size
APE1 FP: displaces DNA from human APE1 in FP assay; APE1 binding to TAMRA-labelled double-stranded DNA, fluorescence polarization displacement; 480 compounds, 7% hits; shares compounds with APE1 inh-1; Potency, µM (series often up to 28.5 µM), most hits filed as inhibitors; AID 2573
Hits are given with their value; 0 = inactive; ? = inconclusive; - = no result shown; [ ] = dose if it differs, or a comment. The full list was thinned out, with hits kept by preference. Unless noted, calls come from the whole dose curve; as a rule, active = well fitted curve in the direction sought with a large enough effect; inconclusive = small, poorly fitted or top-dose-only effect, or another doubt; inactive = no such curve, though single readings can be large; an effect the other way counts as inactive or inconclusive.

SMILES	APE1 inh-1	BLM helicase inh	TDP1 inh	L3MBTL1 block	KDM4E inh	RECQ1 helicase	EndoIV counter	APE1 inh-2	others
O=C(O)c1ccc2c(c1)C(=O)N(Cc1ccco1)C2=O	0	0	-	0	-	-	-	-
CC(=O)c1ccc(NC(=O)c2ccc3nc(-c4ccco4)c(-c4ccco4)nc3c2)cc1	?	16µM	11µM	-	?	8.9µM	?	4µM	APE1 dye cs=8.9µM;APE1 FP=0
Cn1c(SCC(=O)Nc2ccc3nc(SCC(=O)N4CCCC4)sc3c2)nnc1-c1ccccc1	?	0	50µM	?	0	?	-	0
COc1ccc(CNC(=O)Nc2cc(C)cc(C)c2)cc1	0	0	0	0	0	0	0	0	APE1 dye cs=0;APE1 FP=0
CCOc1ccc(C2C(=O)N(C3CCCCC3)CC(=O)N2C2CCCC2)cc1OC (stereo not given)	-	0	0	-	-	-	-	-
CC(NC(=O)/C(C#N)=C/c1ccc(OCC(=O)O)cc1)c1ccccc1 (stereo not given)	0	0	-	0	-	-	-	-
CCc1ccc(OCC2c3cc(OC)c(OC)cc3CCN2C(=O)COc2ccccc2)cc1 (stereo not given)	-	0	0	-	-	-	-	-
O=C(Nc1nc2nccc(-c3ccccc3)n2n1)c1ccccc1	0	0	79µM	0	?	0	-	0
O=C1CSC(=S)N1N1C(=O)c2cccc([N+](=O)[O-])c2C1=O	?	0	2.8µM	-	0	?	-	?
C/C=C\C=C/C(=O)Nc1cccc(C2=NOC3(C2)C[C@@H](C(N)=O)N(C(=O)/C=C/C=C\C)C3)c1 (stereo not given in full)	35µM	10µM	20µM	-	?	22µM	-	?
Cc1cccc(OC(=O)Cn2c(C(F)(F)F)nc3ccccc32)c1	35µM	0	0	0	0	0	0	?	APE1 dye cs=0;APE1 FP=0
Cc1ccc(CN2C(=O)N/C(=C\c3ccc(-c4ccc(C(=O)O)cc4C)o3)C2=O)cc1	16µM	0	8.9µM	?	?	?	0	?	APE1 dye cs=?;APE1 FP=0
CCc1cccc(CC)c1NC(=O)C(Cc1ccccc1)NS(=O)(=O)c1cccc2nsnc12 (stereo not given)	-	0	0	-	-	-	-	-
O=C(Nc1ccc2c(c1)OCCO2)c1cnn2c1NC(=C1CC1)C=C2C(F)F	0	-	-	-	-	-	-	-
O=C(CN1C(=O)S/C(=C\c2cc(Cl)c(O)c(Cl)c2)C1=O)Nc1ccccc1	0	0	-	0	-	-	-	-
O=C(O)C1Cc2ccccc2CN1C(=O)COc1ccc(Br)cc1 (stereo not given)	0	0	22µM	-	0	0	-	0
CCOC(=O)c1ccc(NC(=S)N2CCSC2c2ccc(OC)cc2)cc1 (stereo not given)	0	0	0	0	0	0	-	-
OCCN(Cc1ccccc1)Cc1cccc(Cl)c1Cl	0	0	16µM	0	?	0	-	?
O=C(CSc1nnnn1-c1ccccc1)NC(=O)NCc1ccco1	28µM	0	0	-	0	0	0	?	APE1 dye cs=?;APE1 FP=?
Cc1cc(O)c(C=O)c2c1C(=O)Oc1c(COC(=O)/C=C/C(=O)O)c(O)c(C(=O)O)c(C)c1O2	1.3µM	0	40µM	-	?	4µM	0	11µM
CCCN(CCC)C(=O)Cc1ccc(F)cc1	0	0	-	0	0	0	-	?
[N-]=[N+]=Nc1ccc(C(=O)CSC[C@H](NC(=O)CC[C@H](N)C(=O)O)C(=O)NCC(=O)O)cc1	?	-	?	-	0	0	0	0
CN1C(=O)C(=C2CCCCCC2)SC1=S	0	0	0	0	0	0	-	-
CC1(CC(=O)N/N=C/c2cc([N+](=O)[O-])c(O)cc2O)OCCO1	14µM	0	?	?	16µM	0	0	13µM	APE1 dye cs=?;APE1 FP=?
COn1c(SCc2ccccc2)nc2ccccc2c1=O	0	0	0	0	0	0	-	-
SMILES	APE1 inh-1	BLM helicase inh	TDP1 inh	L3MBTL1 block	KDM4E inh	RECQ1 helicase	EndoIV counter	APE1 inh-2	others
CCCCN1C(=O)c2ccccc2C1=O	-	-	0	-	-	-	-	-
N#Cc1ccccc1S(=O)(=O)N1CCC(C(=O)NCc2ccccc2CN2CCCC2)CC1	0	-	0	0	-	-	-	-
CC1OC(OC2C(Oc3c(-c4ccc(O)cc4)oc4cc(O)cc(O)c4c3=O)OC(COC3O[C@@H](C)[C@H](O)[C@@H](O)C3O)C(O)C2O)C(O)C(O)C1O (stereo not given in full)	0	-	-	0	-	-	-	-
O=C(CCl)Nc1nc(-c2ccco2)c(-c2ccco2)s1	?	?	0	0	?	0	-	-
O=C(NN=C1c2ccccc2-c2ccccc21)c1ccccc1	13µM	0	20µM	3.2µM	0	?	-	0
Cc1cc(N)n(-c2ccc(Oc3ccccc3)c(S(=O)(=O)O)c2)n1	35µM	0	0	?	0	0	0	?	APE1 dye cs=0;APE1 FP=0
CCOC(=O)c1cccc(NC(=O)c2cc3c(Cl)nc4ccc(C)cc4c3s2)c1	-	0	0	-	-	-	-	-
C=C(C)C(=O)Nc1cccc(C2=NOC3(C2)C[C@H](C(N)=O)N(C(=O)COc2ccc(Cl)cc2)C3)c1 (stereo not given in full)	?	0	11µM	-	0	18µM	-	?
CCC(=O)N1CCc2cc(CNS(=O)(=O)c3cc(OC)ccc3OC)ccc21	-	0	0	-	-	-	-	-
Cc1ccc(NC(=S)Nc2cccc3cnccc23)cc1C	0	0	0	0	0	0	-	-
CC(=O)c1ccc(NC(=O)CSc2ccsc2[N+](=O)[O-])cc1	?	0	-	0	0	?	0	3.5µM	APE1 dye cs=?;APE1 FP=0
CN(C)C(=O)Nc1ccc(Cl)c(Cl)c1	?	0	0	-	0	0	0	32µM	APE1 dye cs=0;APE1 FP=0
Cc1cc2c3c(cccc3n1)C(=O)c1ccccc1-2	?	0	0	-	0	0	0	?	APE1 dye cs=?;APE1 FP=2.5µM
CCOCCCNC(=O)c1cc(=O)[nH]c2ccc(S(=O)(=O)N3CCCC3)cc12	-	0	0	-	-	-	-	-
CCOC(=O)N1CCN(C(=O)c2c(O)c3cccc4c3n(c2=O)CC4)CC1	40µM	0	0	-	0	0	0	0	APE1 dye cs=0;APE1 FP=0
Cc1ccc(C(=O)O)cc1-c1ccc(/C=C2/NC(=O)N(c3ccccc3)C2=O)o1	11µM	0	1.6µM	-	?	18µM	0	?	APE1 dye cs=0;APE1 FP=0
COc1ccc(-c2onc(C)c2C)cc1S(=O)(=O)Nc1cccc(C#N)c1	-	0	0	-	-	-	-	-
